Results taken from the supplement of paper PMC6555819.

Key:
Test in all cases: PBM binding z-score (relative to random genomic background probes); higher = stronger binding; sequences stand for … in GC…GCGATTGACAGCGTAGAATGAAGG
[1] = system: RARb homodimer (NR concentration 270 nM)
How it was run: (§1)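 Scanned fluorescence from custom Agilent 4×180K protein-binding microarrays was regression-normalized. Binding z-scores use random background probes as reference. Ligand-free nuclear receptor dimers were incubated on the arrays for 1 h and detected with antibodies against each partner (one per run).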

[2] = system: RARg:RXRa (NR concentration 270 nM, RXRa partner concentration 90 nM)
How it was run: as §1

[3] = system: RARg homodimer (NR concentration 270 nM)
How it was run: as §1

[4] = system: RXRa DBDmut IVT, anti-RXR (DBD mutation: RXRa K156A/R161A, NR concentration 90 nM)
How it was run: as §1

[5] = system: RXRa homodimer (NR concentration 180 nM)
How it was run: as §1

[6] = system: THRa:RXRa (NR concentration 90 nM, RXRa partner concentration 90 nM)
How it was run: as §1

[7] = system: THRa homodimer (NR concentration 90 nM)
How it was run: as §1

[8] = system: VDR homodimer (NR concentration 270 nM)
How it was run: as §1

Sequence | PBM binding z-score [1] | PBM binding z-score [2] | PBM binding z-score [3] | PBM binding z-score [4] | PBM binding z-score [5] | PBM binding z-score [6] | PBM binding z-score [7] | PBM binding z-score [8]
CGAACTAGGTCATTGACAGGACAGTGCATAGTAA | 2.87 | 4.65 | 4.3 | 2.22 | 2.43 | 2.85 | 0.816 | 1.86
CAAACTAGGTCACAGAGGTCAAAGGCCGTGCGTA | 5.17 | 7.3 | 7.71 | 3.23 | 8.06 | 4.42 | 2.89 | 6.86
ATCTCTAGGTTACCAAGTTCAGTGAATGCCGAAC | 2.58 | 1.88 | 1.79 | 1.48 | 1.26 | 1.97 | 1.14 | 3.3
TCAGACAGGTGAAGGTAGCTCAGGTACGCAGTCG | 0.62 | 0.413 | 0.456 | 1.13 | 0.741 | 0.667 | 0.148 | -0.026
TCGAGTAGGTTAGTCGGGGAATTCAGCCAACATA | 0.122 | -0.408 | -0.41 | 0.0963 | -0.255 | 0.163 | -0.3 | -0.495
ACTATTAGTTGACTTAGGGCAAACGATACGACGC | 0.722 | 0.773 | 1.08 | 0.703 | 0.56 | 1.24 | 0.149 | -0.123
GCTAGCAGGCCATTTGGGTCACCCAATGACGGGC | 2.08 | 1.52 | 1.58 | -0.734 | 1.16 | 2.19 | 0.834 | 0.435
AGTCAAAATTCATCTAGGTAACGTAAGATATGCT | -0.349 | 0.038 | 0.342 | 0.0782 | -0.00435 | 0.538 | 0.0978 | -0.296
TCTATTAGTTGAAGGGCAACCGGCGAGTCCGTTT | 1.33 | 0.436 | 0.37 | 1.69 | 0.567 | 0.217 | 0.172 | 0.963
TCGAGTAGGTTACCAATGGGGCATTCGGCTTTCT | 0.464 | 1.01 | 0.0889 | 0.423 | 0.335 | -0.119 | -0.584 | -0.411
CCTACTGGGCCATTCAAAGGTCATTGATCATATG | 4.5 | 4.85 | 3.67 | 0.609 | 4.61 | 3.25 | 0.994 | 2.4
TCATGTAGATCAATAGAGGTTAAGAAAGTGCGCT | 1.44 | 0.871 | 0.576 | 1.27 | 1.28 | 2.31 | -0.192 | 0.637
TCATATAGGTAAAGGTAAAAGTCGAACGATATGA | 0.156 | 0.701 | 0.679 | 0.705 | 1.11 | 0.531 | -0.456 | -0.0631
CCGACTGGGGCAGAAAGGTTACCGTACCATCCGG | 2.49 | 1.52 | 1.28 | -0.805 | 1.84 | 1.18 | -0.556 | -0.155
ATCGAAAGGTCTAGGTGAGTATAGAGAAAGGGAA | 1.12 | 1.23 | 1.3 | 0.133 | 0.532 | 0.835 | 0.338 | -0.115
GATACAGGGTCAGCTAGAGGCCAGAGGATGGAAA | 3.55 | 6.91 | 4.81 | 1.22 | 4.69 | 2.93 | 0.198 | 0.847
CCTACTGGTCCATTCAGAGGTCATTGATCATATG | 4.13 | 3.66 | 2.62 | 1.73 | 3.92 | 2.91 | 2.07 | 4.16
CGTCCAAGGTCAACGTCAGTGAAAGAGACTCGAA | 3.98 | 6.3 | 7.13 | 3.49 | 6.13 | 4.04 | 2.55 | 1.8
CCGACTGGGGCATAAGGTTACCATAAGCCAGCCC | 1.69 | 1.62 | 1.17 | -0.574 | 1.13 | 2.01 | 1.13 | -0.0146

Sequence | PBM binding z-score [1] | PBM binding z-score [2] | PBM binding z-score [3] | PBM binding z-score [4] | PBM binding z-score [5] | PBM binding z-score [6] | PBM binding z-score [7] | PBM binding z-score [8]
TCTTGTAGATCAAGCAGATTAAGAAAGCCTGAGT | -0.625 | -0.157 | -0.298 | 0.446 | 0.2 | -0.439 | -0.521 | -0.466
GCTATTAGTTGAACGGGCAACCGAATGATTCTCG | -0.0848 | -0.133 | 0.229 | 0.557 | -0.15 | -0.33 | -0.617 | -0.439
ACTAGCAGGCAAAGGGTCACTCAAGATTAGTCCG | 3.87 | 3.98 | 3.89 | 0.88 | 4.31 | 2.58 | 0.198 | 1.57
CCAGACAGGTGAGAAGGTAACTCTGCCTCGATTA | 0.53 | 0.418 | 0.366 | 0.11 | 0.281 | 0.348 | 0.0664 | -0.0879
CATACAGGGTCAGCTAAGCCAGAGTAGGGACGGC | 2.87 | 4.23 | 4.37 | 1.77 | 4.2 | 3 | 0.863 | 1.04
CCTAATAGTTGACCATAAGGGCAACCGAAGCTCG | 2.04 | 1.61 | 1.18 | 0.375 | 0.786 | 2.02 | 0.988 | 0.915
CCTCGGAGGACAGAAGGTCAGAGTTGTCCGCTTT | 3.6 | 3.24 | 2.91 | 0.56 | 1.73 | 2.08 | 0.133 | 0.396
TGAAGGAGGTTATAAGATCAGGGAACGTTGCAAA | 0.457 | 1.11 | 0.942 | -0.654 | 1.56 | 0.689 | 0.0287 | 0.219
CGTCAAAGTTCAACTAAGGTATCGTAAAGCACGC | 4.26 | 5.92 | 6.75 | 4.68 | 5.21 | 4.92 | 0.41 | 4.04
CCGAGTAGGTTATGGGGCATTCTGGCAACGGTGA | 1.05 | 0.374 | 0.468 | 0.11 | 0.554 | 0.0308 | 0.157 | 0.195
AGAACGAGGTTACCAAAGATCAGGGAAACGCTTG | 0.645 | 1.94 | 1.91 | 0.737 | 2.66 | 2.31 | 0.23 | 0.242
ACAGACAGGCGATGAAGGTAACTCAGGCTATCAT | -0.109 | -0.163 | 0.174 | -0.246 | -0.0483 | 0.512 | -0.0858 | -0.339
CAAACTAGGTCACCGGAAGGTCAGAGTCCGCATG | 5.45 | 7.9 | 7.02 | 1.63 | 5.06 | 4.19 | 2.73 | 2.14
GCTGCTAAGTCAGGTTGGTCAGCTAACGGGTACG | 0.212 | -0.383 | -0.568 | -0.027 | -0.344 | -0.197 | -0.581 | -0.246
GCGAGTGGGGCAAAGCAGGTTACCATAAGGTTGG | 1.29 | 0.324 | 0.332 | -0.292 | 0.339 | 2.93 | 0.0981 | -0.134
CGAACTAGGTCAGAACAGGCCAGTGAAGGATGAT | 2.09 | 2.58 | 2.86 | 0.213 | 1.28 | 2.53 | -0.201 | -0.281
CCTCGGAGGACAGAAGGTCAGAGGTGTCCGCTTT | 3.67 | 3.28 | 2.68 | 0.0335 | 1.71 | 2.19 | -0.0182 | 0.148
GCAGACAGGTGAAGCGCAGGTAACTCAGGGTGGC | -0.151 | 0.302 | 0.0246 | -0.801 | 0.395 | 0.73 | -0.688 | -0.755
CCTTACGGGTCACGAGGTTACAGCACGACGAGCG | 4.03 | 6.15 | 5.42 | 1.87 | 7.09 | 4.16 | 1.69 | 1.89

Sequence | PBM binding z-score [1] | PBM binding z-score [2] | PBM binding z-score [3] | PBM binding z-score [4] | PBM binding z-score [5] | PBM binding z-score [6] | PBM binding z-score [7] | PBM binding z-score [8]
ATCTCTAGGTAACAAGTTCAATGAAAGAGAGGAC | 2.24 | 2.06 | 1.8 | 2.15 | 1.31 | 1.76 | 1.19 | 3.97
CTCGGAAGGTCGGTTGAGGTGAGTATACGGATAA | 1.62 | 1.28 | 1.86 | 0.318 | 0.83 | 4.59 | 1.32 | 0.205
CCTAGCAGTCCAGGGTCACTCAAGCATTTCGCTT | 2.5 | 2.77 | 2.03 | 1.07 | 3.27 | 2.95 | 1.64 | 1.7
CGAACTAGGTCATCCGGGACAGTGAATACATTGA | 2.87 | 3.87 | 4.59 | 2.41 | 2.75 | 3.58 | 1.84 | 1.96
CCTACTGGGCCACGAAAGGTCATTGACTCAGTGA | 4.8 | 4.9 | 4.53 | 0.581 | 4.92 | 3.77 | 0.711 | 2.15
TCTGCTAGGTCAGTTGGTCAACTAACGAGCTGCC | 2.71 | 2.82 | 3.64 | 0.186 | 1.03 | 1.43 | -0.321 | -0.774
ATCTCTAGGTAACCAACTTCAGTGAATGCCGAAC | 0.171 | 0.209 | 0.26 | 0.264 | 0.158 | 0.65 | 0.878 | 0.195
AGAACGAGGGCACGCTGAGTTGATTGCAGAGTAG | 1.13 | 1.93 | 2.38 | 1.87 | 1.27 | 1.86 | -0.121 | 2.17
CCTGCTAGGTCATGGTCGGCTAATCTACAGTATG | 2.46 | 3.92 | 4.63 | 1.75 | 2.82 | 3.01 | 1.29 | 0.379
CCTCGGAGGACATCAGGAGGTCAGAGCTGCCAGA | 3.17 | 3.48 | 3.04 | 0.267 | 2.63 | 2.67 | 1.05 | 1.06
TTACCAAGGTGAAGGTCGTTCATCCCTCTGTAGA | 2.21 | 1.63 | 1.5 | 0.548 | 1.75 | 2.62 | 1.08 | 1.1
ATACCAAGGTGATCGTGAGGTTGTTGATACTAAC | 0.567 | 0.576 | 0.356 | 0.169 | 0.593 | 1.89 | 0.949 | 0.36
ACTAGTTGGTCAGCTGAGGTCGCACACAATTCGG | 2.35 | 1.52 | 1.76 | 0.828 | 1.46 | 4.25 | 2.58 | 1.32
CCTTACGGGTCAAGGTTATGGCACGGGTGGTACG | 3.66 | 5.06 | 4.67 | 1.1 | 5.31 | 3 | 0.804 | 1.45
CCTACTGGGCCAAAAGGGTCATTGATGCCGATAA | 3.22 | 3.29 | 2.71 | 0.103 | 3.26 | 2.17 | -0.01 | 2.72
TCTCGCAGGACACGAAGGTCAGAGCTTTCCAGAG | 3.18 | 2.44 | 2.34 | 0.886 | 1.96 | 2.4 | 0.377 | 0.357
CGTCCAAGGTCAATGCTAGGTCAGTTAAAGCATT | 5.03 | 7.56 | 6.8 | 3.49 | 5.03 | 4.67 | 2.9 | 3.2
AGAATGAGGTTCAGATCAGGGAAACAGAATACAT | 0.405 | 0.907 | 0.758 | 1.63 | 1.02 | 2.61 | -0.043 | 1.03
GCTTGTAGATCAAGGTTAAGAATGACTAAGCTAA | 0.438 | 0.397 | 0.413 | 0.0922 | 0.859 | 1.08 | -0.00442 | -0.161
